Experimental data published in publication PMC4336329 (PLoS ONE, 2015).
The whole screen tested about 310,000 compounds, of which about 14,000 (4.5%) showed an effect of 50% or more. The effect is printed as a negative number. The full list was thinned out, with strong results kept by preference.

molecular target: human ether-à-go-go-related gene (hERG) potassium channel (human, UniProt Q12809); test: primary screen, population patch clamp on CHO cells stably expressing hERG; higher = less effect of the substance
Sequence (Q12809 whole entry, looked up): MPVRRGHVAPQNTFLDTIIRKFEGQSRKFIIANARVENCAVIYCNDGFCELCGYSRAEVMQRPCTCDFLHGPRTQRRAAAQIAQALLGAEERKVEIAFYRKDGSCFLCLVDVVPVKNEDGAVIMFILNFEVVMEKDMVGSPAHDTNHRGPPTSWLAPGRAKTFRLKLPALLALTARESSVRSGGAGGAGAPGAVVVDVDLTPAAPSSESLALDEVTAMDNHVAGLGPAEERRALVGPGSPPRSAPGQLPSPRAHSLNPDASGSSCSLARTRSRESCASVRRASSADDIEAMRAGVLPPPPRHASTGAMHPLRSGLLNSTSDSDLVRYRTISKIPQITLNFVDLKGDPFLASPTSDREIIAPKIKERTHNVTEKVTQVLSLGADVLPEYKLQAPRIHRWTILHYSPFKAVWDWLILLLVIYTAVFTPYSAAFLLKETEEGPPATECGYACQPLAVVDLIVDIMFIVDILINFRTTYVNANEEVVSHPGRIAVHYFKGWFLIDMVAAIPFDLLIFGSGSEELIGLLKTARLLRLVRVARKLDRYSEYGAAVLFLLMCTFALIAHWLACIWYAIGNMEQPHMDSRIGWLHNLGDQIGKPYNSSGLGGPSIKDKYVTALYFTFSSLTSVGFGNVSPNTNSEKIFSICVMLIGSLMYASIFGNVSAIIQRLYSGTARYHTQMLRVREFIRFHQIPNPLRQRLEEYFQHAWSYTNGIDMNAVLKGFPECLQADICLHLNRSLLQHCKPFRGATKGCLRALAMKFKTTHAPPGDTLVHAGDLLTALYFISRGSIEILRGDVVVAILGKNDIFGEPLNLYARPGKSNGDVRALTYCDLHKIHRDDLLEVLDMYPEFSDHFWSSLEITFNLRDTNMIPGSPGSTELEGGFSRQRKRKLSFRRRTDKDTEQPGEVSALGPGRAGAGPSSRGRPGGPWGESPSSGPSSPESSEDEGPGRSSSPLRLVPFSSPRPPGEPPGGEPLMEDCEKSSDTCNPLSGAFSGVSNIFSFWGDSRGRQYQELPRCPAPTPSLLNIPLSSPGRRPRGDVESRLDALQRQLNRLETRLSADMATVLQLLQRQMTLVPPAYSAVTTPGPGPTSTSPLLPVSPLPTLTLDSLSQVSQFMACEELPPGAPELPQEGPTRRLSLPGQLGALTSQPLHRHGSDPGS
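Further: peak tail current of the secondary pulse compared with the same well before compound.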

SMILES | hERG current change (%, negative = inhibition) at 10uM [%]
Cc1cc(C)c2cc(C#N)c(NCCOC(=O)c3ccccc3C)nc2c1 | -54.8
Cc1ccc(SCC(=O)Nc2ccc(N3CCN(C)CC3)c(F)c2)c(C)c1 | -72
COc1cc2[nH]c(=O)n(CCC(=O)NCCCN3CCN(c4ccccc4F)CC3)c(=O)c2cc1OC | -35.4
CCc1cccc(C)c1NC(=O)C1CCCN1C(=O)NCc1ccccc1 (stereo not drawn) | 18.4
Cl.O=C(c1ccco1)N1CCN(CCCCOc2cccc3ccccc23)CC1 | -62.4
O=C(c1ccc(NS(=O)(=O)c2ccccc2)cc1)N1CCCCCC1 | -11.9
Cc1oc(-c2ccc(Cl)cc2)nc1CS(=O)CC(=O)NCCCN1CCN(Cc2ccccc2)CC1 (stereo not drawn) | -62.1
COc1ccc(CN2CCN(Cc3ccc(OC)c(OC)c3OC)CC2)cc1.O=C(O)C(=O)O | -41.3
Cc1ccc(NC(=O)c2ccc(Cl)c(S(=O)(=O)N3CCCCCC3)c2)nc1 | -57.9
Cc1ccc(N=C(N)N=C(N)N)cc1 | 16.9
Cc1onc(-c2c(Cl)cccc2Cl)c1C(=O)Nc1nc(C(C)(C)C)cs1 | -26.4
C/C(=N\NC(=O)c1c[nH]c2ccccc12)c1ccc2c(c1)OCO2 | 1.64
COC(=O)Nc1ncc(CN2C(=O)c3ccccc3C2=O)s1 | -23
O=S1(=O)c2ccccc2N=NN1Cc1ccc(Cl)cc1 | 16.1
CCNC(=O)/C(C#N)=C/c1c(N2CCCCCC2)nc2ccccn2c1=O | -9.13
O=C(NCC1CCCO1)c1cccs1 (stereo not drawn) | 4.89
COc1ccccc1NC(=O)N1CCN(c2ncccn2)CC1 | 6.96
CC1CCN(c2c(NCc3ccc(C(=O)N4c5ccccc5CC4C)cc3)c(=O)c2=O)CC1 (stereo not drawn) | -13
Cc1nc(-c2ccc(C(=O)Nc3cccc(Br)c3)cc2)cs1 | 7.02
O=C(CNC(=O)Cc1ccccc1)NCC(=O)OCc1ccc(C(=O)c2ccccc2)cc1 | -5.33
C=CCOc1ccccc1CNc1cccc(F)c1 | 14.2
CCOC(=O)Cc1ccc(NC(=O)c2ccccc2Br)cc1 | -7.9
CCOc1ccccc1CN1CCN(Cc2nc3c(s2)CCCC3)CC1CCO (stereo not drawn) | -67.9

SMILES | hERG current change (%, negative = inhibition) at 10uM [%]
CC(=O)c1ccccc1OCC(O)CN1CCN(c2ccccn2)CC1.Cl (stereo not drawn) | -39
O=C(N/N=C/c1c(O)n(C2CC2)c(=S)[nH]c1=O)c1ccccc1O | 2.57
CCOC(=O)N1CCN(S(=O)(=O)c2ccc(C(=O)N(CCN(C)C)c3nc4c(C)cccc4s3)cc2)CC1.Cl | -37.5
COc1ccc(/C=N/NC(C)(C)C)c(OC)c1.Cl | 12.3
CC(=O)c1ccc(N2CCN(C(=O)/C=C/c3ccc4ccccc4n3)CC2)cc1 | -54.4
CC1(C)CC(N2CCCC2)=CC(=[N+]2CCCCC2)C1.[I-] | 3.58
N=c1c2c(ncn1Cc1ccco1)Oc1ccc3ccccc3c1C2c1ccccc1 (stereo not drawn) | -6.08
CCN(Cc1nc(-c2cccc(Cl)c2)no1)CC1CCCO1 (stereo not drawn) | 1.7
COc1cccc(O)c1CN1CCC(C(=O)Nc2ccc(Oc3cccnc3)cc2)CC1 | -47.4
COc1cccc(CC2(CO)CCN(CC3=CC[C@H]4C[C@@H]3C4(C)C)CC2)c1 | -44.2
Cc1ccc(SCC(=O)N2CCC(C(N)=O)CC2)cc1 | 13.2
COC1CCN(C(=O)CC2C(=O)NCCN2CC2CCCCC2)CC1 (stereo not drawn) | 13.3
COC(=O)c1cc(Br)ccc1OC(=O)c1cccnc1 | 7.06
Cc1cc(=O)nc2c3ccccc3n(CC(=O)Nc3ccccc3Br)n12 | -7.45
CCN(CC)CCNC(=O)c1ccc2c(c1)NC(=O)c1ccccc1S2 | -31.9
CN(C)C(=O)c1ccc(NC(=O)c2cccc(S(=O)(=O)N3CCCc4ccccc43)c2)cc1 | -8.06
COc1ccc(CNC(=O)CN2CCN(c3ccccc3)CC2)cc1 | 3.65
CC(C)=CCOc1ccc2ccc(=O)oc2c1 | -12.9
O=C(Nc1nnc(SCc2ccc(Cl)cc2)s1)C1CCCO1 (stereo not drawn) | -21.9
Cc1cc(NC(=O)CSc2nc(CC(C)(C)C)nc3c2c(=O)n(C)c(=O)n3C)no1 | 4.05
CC1CCC2(CC1)NC(=O)N(CC(=O)NCc1cccs1)C2=O (stereo not drawn) | 1.95
CC(=O)Nc1ccc(S(=O)(=O)NNC(=S)NCc2ccco2)cc1 | 12.1
